Assay results published in PubChem BioAssay (NCI).
This is part of a sample that, as a whole, favours compounds with a hit. Of some 83,000 tested, about 20% had one in any assay.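 Interpretation: 100, growth as untreated; towards 0, rising growth inhibition; 0, no net growth; 0 to -100, cell death. Compounds scoring below 10 were considered active.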 Calls of active or inactive are those of the source.

Assays:
Experiment in all cases: NCI-60 one-dose screen, 48 h (100 = growth as untreated, 0 = no growth, -100 = all killed)
Details in all cases: 10 µM unless noted
[1] = system: DU-145 prostate
[2] = system: K-562 leukemia
[3] = system: MALME-3M melanoma
[4] = system: MDA-MB-231 breast
[5] = system: RXF 393 renal
[6] = system: SF-268 CNS
[7] = system: SF-295 CNS
[8] = system: SF-539 CNS
[9] = system: UACC-257 melanoma
[10] = system: M14 melanoma
[11] = system: HCT-15 colon
[12] = system: HT29 colon
[13] = system: SNB-75 CNS
[14] = system: SNB-19 CNS
[15] = system: U251 CNS
[16] = system: PC-3 prostate
[17] = system: SK-MEL-5 melanoma
[18] = system: UACC-62 melanoma
[19] = system: LOX IMVI melanoma
[20] = system: SK-MEL-28 melanoma

Measured: growth

O=C(NO)c1ccc(-n2nc(-c3ccccc3)c3ccccc32)cc1
inactive: [1] 38.4% | [2] 37.8% | [3] 57% | [4] 40.3% | [5] 36.5% | [6] 54.7% | [7] 80.9% | [8] 49.3% | [9] 78.5% | [10] 57.2% | [11] 18.5% | [12] 41.7% | [13] 12.1% | [14] 47.4% | [15] 34.4% | [16] 46.7% | [17] 57.6% | [18] 34.5% | [19] 24.8% | [20] 72.5%

COc1c(Cl)c2c(c(OC)c1OC)-c1ccc(SC)c(=O)cc1[C@@H](NC(=O)OCC(F)(F)F)CC2
inactive: [3] 34.9% | [5] 18.7% | [6] 27.2% | [7] 15% | [9] 70.5% | [12] 13.5% | [13] 37.4% | [14] 29.4% | [15] 20.6% | [16] 24.7% | [18] 34.4% | [19] 15.1% | [20] 63%
active: [1] -6.54% | [2] 7.39% | [4] -1.03% | [8] -19% | [10] 0.43% | [11] 9.54% | [17] -7.65%

C=C1C(=O)O[C@H]2[C@H]1CC/C(COC(=O)NCC(C)c1ccc(CC(C)C)cc1)=C\CC[C@@]1(C)O[C@@H]21 (stereo not given in full)
inactive: [1] 16.4% | [7] 83.4% | [9] 56.1% | [14] 36.9% | [17] 17.1%
active: [2] -18.2% | [3] -62.7% | [4] -62.8% | [5] -73.7% | [6] -17.1% | [8] -77% | [10] -29.8% | [11] -59.2% | [12] -60.6% | [13] -5.57% | [15] -22.3% | [16] 0.0191% | [18] -37.7% | [19] -83.8% | [20] -66.7%

CCOC(=O)c1nc2c3ccccc3ccn2c1C(=O)OCC
inactive: [1] 92.1% | [2] 99.1% | [3] 103% | [4] 98.2% | [5] 103% | [6] 89% | [7] 104% | [8] 99.9% | [9] 126% | [10] 121% | [11] 99.7% | [12] 105% | [13] 36.8% | [14] 89.2% | [15] 105% | [16] 110% | [17] 98.2% | [18] 87.5% | [19] 98.6% | [20] 113%

O=S(=O)(NCCNc1nccc(-c2c(-c3cccc(F)c3)nc3sccn23)n1)c1ccc(Cl)cc1
inactive: [1] 54.2% | [2] 41.3% | [3] 82.6% | [4] 91.1% | [5] 69% | [6] 52.9% | [7] 63.7% | [8] 82.5% | [9] 88.7% | [10] 56.6% | [11] 31.8% | [12] 36% | [13] 78.9% | [14] 66.5% | [15] 55.2% | [16] 56.9% | [17] 36.5% | [18] 44.3% | [19] 43.7% | [20] 74.7%

CN(C)c1ccc(Nc2c3ccccc3nc3cc(NC(=O)CCN4CCCC4)ccc23)cc1
inactive: [18] 15.5%
active: [1] -38.5% | [2] -4.43% | [3] -90.9% | [4] -38.1% | [5] -6.44% | [6] -6.93% | [7] 6.34% | [8] -69% | [9] -52% | [10] -84.9% | [11] -18.4% | [12] 1.99% | [13] -0.0133% | [14] -7.13% | [15] -48.6% | [16] -25.4% | [17] 0.523% | [19] -74.8% | [20] -34.7%

c1ccc2c(-c3nccs3)c[nH]c2c1
inactive: [1] 107% | [2] 99.2% | [3] 99.1% | [4] 92.6% | [5] 95% | [6] 96.7% | [7] 101% | [8] 96.4% | [9] 111% | [10] 99.1% | [11] 94.3% | [12] 98.9% | [13] 90.7% | [14] 98.1% | [15] 103% | [16] 81.5% | [17] 95.3% | [18] 93.5% | [19] 99.7% | [20] 100%

COc1cc2c(c(O)c1Cl)C(=O)c1c(O)cc(C[C@H](C)O)cc1[C@H]2[C@H]1c2cc(C[C@H](C)O)cc(O)c2C(=O)c2c1cc(OC)c(Cl)c2O
active: [3] -32.6% | [4] -57.9% | [7] -14.6% | [8] -8.14% | [9] -4.04% | [11] 8.82% | [12] 9.65% | [13] -3.83% | [15] 8.26% | [17] -65.7% | [18] 0.814% | [19] 7.32%
inactive: [1] 23.8% | [2] 11.7% | [5] 10.4% | [6] 21.4% | [10] 19% | [14] 18% | [16] 16.7% | [20] 38.2%

N=C(N)c1ccc(OCCCCCCCCCCOc2ccc(C(=N)N)cc2)cc1
active: [1] -96.6% | [2] -67.5% | [3] -81.8% | [4] -91.7% | [5] -82.8% | [6] -81.3% | [7] -82.4% | [8] -87% | [9] -69.7% | [10] -85.6% | [12] -90.8% | [13] -76.9% | [14] -91.9% | [15] -85.5% | [16] -91.3% | [17] -96.1% | [18] -97.2% | [19] -97.3% | [20] -93.9%
inactive: [11] 37.3%

CCCCNC(=O)Oc1ccc(/C(=C(\C)c2ccccc2)c2ccc(OCCN3CCCCC3)cc2)cc1
inactive: [1] 82.3% | [3] 44.6% | [4] 73% | [5] 53.2% | [6] 67.7% | [7] 42.6% | [8] 31% | [13] 84.6% | [14] 71.5% | [15] 50.7% | [16] 55.3% | [17] 68.9% | [18] 41.8% | [19] 62% | [20] 46.7%
active: [2] 5.45% | [9] -24.1% | [10] -15.6% | [11] 9.66% | [12] 0.947%

CCCCCCCCCCCCCCCC[N+]1(C)CCN(SN2CC[N+](C)(CCCCCCCCCCCCCCCC)CC2)CC1
inactive: [1] 70.5% | [2] 40.4% | [3] 78.4% | [4] 53.9% | [6] 64.4% | [7] 71.2% | [8] 48.7% | [9] 92.9% | [10] 20.8% | [11] 54.2% | [12] 19.7% | [13] 50.3% | [14] 29.3% | [15] 23.2% | [16] 33% | [17] 95.4% | [18] 72.8% | [19] 34.1% | [20] 98.4%
active: [5] -7.8%

CC1(C)c2[nH]c3ccccc3c2C[C@]2(C)[C@H]3C(=O)C=C4[C@@H]5C[C@@](C)(C(N)=O)CC[C@]5(C)CC[C@@]4(C)[C@]3(C)CC[C@@H]12
inactive: [1] 92.2% | [2] 31.3% | [3] 79.3% | [4] 74.1% | [5] 70.5% | [6] 69.1% | [7] 82.9% | [8] 92.8% | [9] 83.2% | [10] 80.2% | [11] 65.8% | [12] 56.3% | [13] 89.3% | [14] 78.6% | [15] 70.4% | [16] 42.1% | [17] 72% | [18] 70.6% | [19] 83% | [20] 93.3%

Cn1ccnc1C(=O)/C=C/c1ccc(CC(=O)Nc2ccc(Cl)cc2)cc1
inactive: [3] 87.6% | [5] 17.9% | [9] 85.9% | [10] 67.7% | [13] 11.8% | [16] 32.7% | [17] 33.3% | [18] 35% | [19] 13.1% | [20] 70.9%
active: [1] 6.47% | [2] 7.81% | [4] 7.75% | [6] 7.98% | [7] 1.24% | [8] -35.2% | [11] 5.48% | [12] 3.03% | [14] 6.66% | [15] 6.28%

CC1=C(C(=O)/C=C/c2ccc(N(C)C)cc2)C(c2ccccc2)NC(=S)N1 (stereo not given)
inactive: [1] 107% | [2] 92.1% | [3] 108% | [4] 100% | [5] 107% | [6] 97.8% | [7] 110% | [8] 97.1% | [9] 99.7% | [10] 101% | [11] 105% | [12] 102% | [13] 86.9% | [14] 95.1% | [15] 101% | [16] 98.3% | [17] 99.3% | [18] 94.3% | [19] 98.5% | [20] 110%

CN(C)c1ccc(C2C(C#N)=C(/N=C/c3ccccc3)Oc3c2ccc2ccccc32)cc1 (stereo not given)
active: [13] -0.718%
inactive: [1] 87.8% | [2] 17.1% | [3] 77.8% | [4] 58.1% | [5] 75.9% | [6] 66.5% | [7] 49.5% | [8] 68.6% | [9] 82.7% | [10] 59.4% | [11] 48% | [12] 69.9% | [14] 74.2% | [15] 74.8% | [16] 50.7% | [17] 71.5% | [18] 49.2% | [19] 54.6% | [20] 80.1%
